This is an account of results in PubChem BioAssay (NCI).

Test in all cases: NCI-60 one-dose screen, 48 h (100 = growth as untreated, 0 = no growth, -100 = all killed)
What all share (conditions): 10 µM unless noted

Test [1] has as its system NCI-H23 lung.
Test [2] concerns NCI-H226 lung.
The test system of test [3] is NCI-H322M lung.
Test [4] deals with HOP-62 NSCLC.
For test [5], the system named is NCI-H460 lung.
For test [6], the system named is HOP-92 NSCLC.
In test [7] the test system is A549/ATCC NSCLC.
For test [8], the system named is 786-0 renal.
The subject of test [9] is COLO 205 colon.

SMILES strings stand for the structures. Compounds without any hit were thinned out: in the full panel of roughly 83,000, 20% have a hit.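 In brief: 96-well plates, 48 h treatment, single concentration, percent growth endpoint.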 Unmarked numbers belong to inactive results. Active and inactive are the calls of the source. The calls were made as follows: active = growth percent below 10; inactive = the rest.

On to `O=C1/C(=C/c2ccccc2Cl)CCc2ccccc21`, for which the growth in test [1] was 102%; in [2] it was 106%; in test [3] it was 101%; in test [4], 106%; in [5] it was 104%; in [6], 90.7%. The growth in [7] was 83.5%; in test [8], 102%; in [9], 115%.
`COc1cc2c(cc1OC)C(CC1(O)CCCCC1)N(S(=O)(=O)c1ccc(C)cc1)CC2` (configuration not stated): the growth in test [1] was 29.3% [100 µM]; in test [2] it was 57.6% [100 µM]; in test [3], 57.8% [100 µM]; in test [4], 79.3% [100 µM]; in test [5], 8.16% [100 µM] (active); in test [6], -10.6% [100 µM] (active). Moreover, the growth in [7] was 20.9% [100 µM]; in test [8] it was 29.7% [100 µM]; in [9], 1.18% [100 µM] (active).
Turning to `O=C(Nc1cccc(Cl)c1)Nc1cccc(Cl)c1`, the growth in [1] was 35.8%; in test [2], 81.1%; in test [3] it was 79.1%; in test [4], 88.2%; in [5], 52%; in test [6], 87.6%. In addition, the growth in test [7] was 52.4%; in [8], 77.1%; in test [9], 89.2%.
Consider `NS(=O)(=O)c1ccc(-n2ncc3c(NC4CCCCC4)ncnc32)cc1`, for which the growth in test [1] is 103%; in [2], 91.5%; in test [3], 107%; in test [4], 101%; in [5], 110%; in test [6], 47.4%. The growth is 83% in test [7], 81% in [8] and 95% in test [9].
`CC1CN(CC(O)c2ccc(Br)cc2)CCO1` (configuration not stated): the growth was 104% in test [1]; 109% in test [2]; 107% in [3]; 108% in test [4]; 108% in test [5]; 82.5% in [6]. For the same compound, the growth in test [7] was 102%; in test [8], 102%; in test [9], 98.1%.
As for `O=[N+]([O-])c1ccc(N=Nc2c(Cl)cc(O)cc2Cl)cc1`, the growth in test [1] was -23.4% (active); in [2], 10.3%; in [3], -11.9% (active); in test [4], 4.04% (active); in test [5], -4.31% (active); in test [6], 3.34% (active). Besides, the growth in test [7] is 16.4%; in test [8], -20.1% (active); in [9], 35.2%.
As to `Cc1ccccc1NC(=O)N/C(N)=N/c1nc2ccccc2s1`, the growth in [1] is 31.8%; in test [2], 21%; in test [3], 39.2%; in test [4] it was 40.7%; in test [5] it was 11.7%; in test [6], 126%. The figures for the growth in [7], in test [8] and in test [9] were 22.7%, 30.7% and 6.68% (active), respectively.
Consider `N#Cc1c(-c2ccccc2)cc(-c2ccccc2)n(CC(=O)O)c1=O`, for which the growth was 70.2% in test [1]; 75.2% in test [2]; 96.9% in [3]; 53.8% in [4]; 40.7% in [5]; 61.7% in [6]. In addition, the growth in [7] was 51.9%; in test [8] it was 62.9%; in test [9], 68.4%.
As to `CNNc1ncnc2c1cnn2-c1ccc(S(N)(=O)=O)cc1`, the growth in test [1] is 94.2%; in [2], 91.3%; in test [3], 104%; in test [4], 85.6%; in [5], 117%; in [6], 41.5%. Also, the growth in [7] is 92.9%; in [8], 91.7%; in [9] it was 120%.
On to `Cc1sc2nc(NCCc3cccs3)[nH]c(=O)c2c1C`, for which the growth in test [1] was 98.5%; in [2] it was 83.2%; in test [3], 104%; in test [4], 68.4%; in [5], 95.7%; in [6] it was 93.3%. Also, the figures for the growth in test [7], in test [8] and in test [9] were 58.7%, 81.6% and 91%, respectively.
Turning to `Cc1ccc2c(c1)C(=O)/C(=C\Nc1ccc(C(N)=O)cc1)C(O)O2` (configuration not stated), the growth in [1] is 114%; in test [2], 154%; in test [3], 95.8%; in test [4] it was 88.3%; in [5], 111%; in test [6] it was -17.9% (active). Besides, the growth in test [7] was 114%; in [8] it was 110%; in [9], 108%.
Regarding `O=C1C(=O)c2c(nc3ccc(Cl)cn23)-c2ccccc21`, the growth in test [1] was -45.4% (active); in [2] it was -53.9% (active); in test [3], -92.1% (active); in test [4], -87.9% (active); in test [5] it was -100% (active); in test [6], -79.8% (active). Besides, the results for the growth in [7], in [8] and in [9] were -80.8% (active), -100% (active) and -100% (active), respectively.
Regarding `CCn1cnc(C[C@H](NC(=O)[C@H](CCCCNC(=O)Nc2cc(C(F)(F)F)cc(C(F)(F)F)c2)NC(=O)Nc2cc(C(F)(F)F)cc(C(F)(F)F)c2)C(=O)OC)c1`, the growth in test [1] is -65.8% [100 µM] (active); in [2], 2.9% [100 µM] (active); in [3], 5.23% [100 µM] (active); in test [4] it was -75.3% [100 µM] (active); in [5], -41.1% [100 µM] (active); in test [6], -45.4% [100 µM] (active). Besides, the growth in test [7] was -75.3% [100 µM] (active); in [8], -54.3% [100 µM] (active); in test [9], -100% [100 µM] (active).
`CC1=C([Se]CC(OC(=O)[C@@H](CSSC(C)(C)C)NC(=O)C(C)(C)C)C(=O)NCCCCCC(=O)OCc2ccccc2)C(=O)c2ccccc2C1=O` (some centres not stated): the growth in test [1] was -30.2% (active); in test [2] it was 3.19% (active); in [3], -22.6% (active); in test [4], -95% (active); in test [5], 1.81% (active); in test [6] it was -35.9% (active). Also, the growth in [7] is 1.31% (active); in test [8] it was -55.6% (active); in [9] it was 40.4%.
With `COC(=O)[C@H](Cc1cn(C)cn1)NC(=O)[C@H](Cc1ccccc1)NC(=O)Nc1cc(C(F)(F)F)cc(C(F)(F)F)c1`, the growth in test [1] was -83.3% [100 µM] (active); in [2], -50.9% [100 µM] (active); in [3], -94.2% [100 µM] (active); in test [4], -97.4% [100 µM] (active); in test [5], -50% [100 µM] (active); in [6], -97.3% [100 µM] (active). The growth was -85.6% [100 µM] (active) in test [7], -91.4% [100 µM] (active) in test [8] and -82.1% [100 µM] (active) in test [9].
In the case of `COc1cc(-c2n[nH]nc2-c2ccccn2)cc(OC)c1OC`, the growth in test [1] is 98.2%; in [2] it was 90.3%; in [3] it was 95.8%; in test [4], 97.5%; in test [5], 104%; in test [6], 86.3%. Further, the growth was 65.6% in test [7], 96.4% in test [8] and 119% in [9].
Regarding `COc1ccc(-n2cnc3cc(C(=O)N4CCCCC4)ccc32)cc1`, the growth in test [1] is 95.5%; in [2], 95.3%; in test [3] it was 102%; in test [4], 91.4%; in test [5] it was 101%; in test [6] it was 95.3%. The growth in test [7] was 103%; in [8] it was 100%; in [9], 105%.
On to `Cc1ccc(-c2c3c(N)c4c(nc3nc3c2c(C)nn3-c2ccccc2)CCC4)cc1`, for which the growth is 66.8% in test [1]; 92.6% in [2]; 89.1% in test [3]; 95.7% in [4]; 5% (active) in [5]; 77.9% in test [6]. The growth was 32.9% in test [7], 28% in [8] and -74.4% (active) in [9].
